Measurements taken from the supplement of paper PMC10127200.
Structures can show the parent of a compound that is named as a salt.

What was measured:
Assay in all cases: Euclidean distance of Cell Painting phenotypic profile (signed KS, 77 features) to DMSO centroid (dimensionless distance); higher = stronger phenotypic change vs DMSO (phenoactivity)
Details in all cases: 48 h; 5 or 10 uM (library dependent)
786-O = test system: 786-O
Method in brief: (§1)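 Harmony extracted 77 features from 20X confocal images (9 fields/well) of stained cells, scoring each as a signed Kolmogorov-Smirnov statistic against same-plate vehicle wells. The cells, five cancer lines and a healthy fibroblast line, had received library compounds for 48 h at 10 or 5 uM depending on library, with 0.1% DMSO final. Phenoactivity is the Euclidean distance from each plate-position-corrected, correlation-weighted, top-dose replicate-averaged profile to the median vehicle profile.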

A549 = test system: A549
Method in brief: as §1

DU145 = test system: DU145
Method in brief: as §1

FB = test system: FB
Method in brief: as §1

HEPG2 = test system: HEPG2
Method in brief: as §1

OVCAR4 = test system: OVCAR4
Method in brief: as §1

Compound	Euclidean distance (786-O)	Euclidean distance (A549)	Euclidean distance (DU145)	Euclidean distance (FB)	Euclidean distance (HEPG2)	Euclidean distance (OVCAR4)
c1ccc2c(c1)Nc1ccccc1S2 [Phenothiazine]	0.657	0.876	0.829	1.1	1.4	0.881
C=CCC(C(=O)NC(N)=O)C(C)C (configuration not stated) [Apronal]	1.22	0.684	1.07	0.907	0.938	1.09
O=C(Oc1ccc([N+](=O)[O-])cc1)N1CCC(C(O)(c2ccc3c(c2)OCO3)c2ccc3c(c2)OCO3)CC1	1.24	1.34	1.4	1.86	1.15	1.12
O=C(O[C@H]1C[C@H]2CC[C@@H](C1)[N+]21CCCC1)C(O)(c1ccccc1)c1ccccc1 [Trospium chloride]	0.712	0.693	0.879	0.927	0.66	1.39
C#C[C@]1(O)CC[C@H]2[C@@H]3CCC4=CC(=O)CC[C@]4(C)[C@H]3CC[C@@]21C [Ethisterone]	1.07	0.836	1.58	0.721	0.747	1.06
Nc1ccncc1 [4-Aminopyridine]	1.38	0.626	0.961	0.938	0.429	0.946
O=C(O)CNC(=O)c1c(O)c2ccccc2n(Cc2ccccc2)c1=O	0.98	0.849	1.14	1.06	0.682	0.719
O=[N+]([O-])O[C@@H]1CO[C@H]2[C@@H]1OC[C@@H]2O [Isosorbide Mononitrate]	1.15	1.13	0.879	0.9	0.868	0.962
CN(C)C(=O)Oc1cccc([N+](C)(C)C)c1 [Neostigmine Bromide]	1.45	0.931	0.914	0.963	0.858	1.53
Cc1ccccc1-n1c(CF)nc2ccc(N)cc2c1=O [Afloqualone]	0.926	0.643	0.714	1.21	0.422	0.949
Cc1cccc(C(C)c2c[nH]cn2)c1C (configuration not stated) [Medetomidine HCl]	0.819	0.591	0.87	0.682	0.602	1.07
C[C@@H]1[C@H](O)[C@@H](C)/C=C/C=C/CC/C=C/C=C/C=C/C=C/[C@H](O[C@H]2O[C@@H](C)[C@H](O)[C@@H](N)[C@H]2O)C[C@@H]2O[C@](O)(C[C@@H](O)[C@H](O)CC[C@@H](O)C[C@@H](O)C[C@@H](O)CC(=O)O[C@H]1C)C[C@H](O)[C@H]2C(=O)O [Nystatin (Fungicidin)]	1.05	1.12	1.4	0.85	1.2	1.06
O=c1c2ccccc2[se]n1-c1ccccc1 [Ebselen]	1.37	1.48	1.01	1.16	0.769	1.42
Cc1cccc(C)c1NC1=NCCCS1 [Xylazine]	1.17	0.386	1.01	0.632	0.887	0.579
C=C1C[C@@H]2[C@H](CC[C@]3(C)C(=O)CC[C@@H]23)[C@@]2(C)C=CC(=O)C=C12 [Exemestane]	1.7	1.06	0.488	1	0.7	1.37
CN[C@@H]1[C@@H](O)[C@@H](O[C@@H]2[C@@H](O)[C@H](O[C@H]3O[C@H]([C@@H](C)O)[C@@H](O)[C@H](O)[C@H]3N)[C@@H](N)C[C@H]2N)OC[C@]1(C)O [Geneticin (G418 Sulfate)]	1.73	0.917	1.4	1.24	1.23	1.53
Cc1cc(C2=NOC(c3cc(Cl)cc(Cl)c3)(C(F)(F)F)C2)ccc1C(=O)NCC(=O)NCC(F)(F)F (configuration not stated) [Fluralaner]	1.38	1.29	1.17	1.44	0.786	1.36
C[C@H]1CC(=O)C[C@@H]2CC[C@H]3[C@@H]4CC[C@H](O)[C@@]4(C)CC[C@@H]3[C@]21C [Mesterolone]	1.38	1.27	1.33	1.08	0.446	0.883
COc1ccc(CN2CCNCC2)c(OC)c1OC [Trimetazidine dihydrochloride]	0.784	0.96	0.805	0.719	0.412	1.08
C[C@]12CCC(=O)C[C@@H]1CC[C@@H]1[C@@H]2CC[C@]2(C)[C@@H](O)CC[C@@H]12 [Dihydrotestosterone(DHT)]	1.54	0.944	0.925	0.775	0.429	0.677
O=C/C=C/c1ccccc1 [Cinnamaldehyde]	1	0.658	0.988	0.954	1.14	0.848

Compound	Euclidean distance (786-O)	Euclidean distance (A549)	Euclidean distance (DU145)	Euclidean distance (FB)	Euclidean distance (HEPG2)	Euclidean distance (OVCAR4)
O=P(O)(NCCCl)NCCCl [Palifosfamide]	1.23	0.923	1.53	1.11	0.698	1.21
CCOC(=O)Nc1ccc(NCc2ccc(F)cc2)cc1N [Retigabine 2HCl]	0.771	1.35	0.995	0.958	0.601	0.882
CC[C@H]1[C@@H]2C[C@H]3[C@@H]4N(C)c5ccccc5[C@]45C[C@@H]([C@@H]2[C@H]5O)N3[C@@H]1O [Ajmaline]	1.39	0.849	1.04	0.914	0.486	1.05
Oc1cccc2cccnc12 [8-Hydroxyquinoline]	4.55	1.4	2.11	6.09	1.99	1.56
CC(C)(C)NCC(O)c1ccccc1Cl (configuration not stated) [Tulobuterol hydrochloride]	0.975	0.768	0.82	0.711	0.75	1.75
CCC(=O)O[C@H]1CC[C@H]2[C@@H]3CC[C@H]4CC(=O)[C@H](C)C[C@]4(C)[C@H]3CC[C@]12C [Drostanolone Propionate]	0.791	1.02	0.706	0.585	1.34	0.745
N=C(N)NN [Aminoguanidine hydrochloride]	0.96	1.11	0.602	0.888	0.598	0.998
C[C@@H]1CC[C@H]2[C@@H](C)C(=O)O[C@@H]3O[C@@]4(C)CC[C@@H]1[C@]32OO4 [Artemisinin]	1.18	1.01	1.43	0.903	1.24	1.25
CO[C@H]1CC[C@@H](O[C@H]2C[C@H]([C@]3(C)CC[C@]4(C[C@H](O)[C@@H](C)[C@@H]([C@@H](C)/C=C(\C)C(=O)[C@H](C)C[C@H](C)C(=O)O)O4)O3)O[C@]3(O[C@@H]([C@H]4O[C@@](O)(CO)[C@H](C)C[C@@H]4C)C[C@@H]3C)[C@@H]2C)O[C@@H]1C [Nanchangmycin]	3.94	1.41	2.28	4.66	3.85	1.11
CCC(=O)CCCCC[C@@H]1NC(=O)[C@H]2CCCCN2C(=O)[C@H]([C@@H](C)CC)NC(=O)[C@H](Cc2cn(OC)c3ccccc23)NC1=O [Apicidin]	3.74	3.31	1.07	2.16	1.52	1.84
CN1[C@H]2C[C@H](OC(=O)[C@H](CO)c3ccccc3)C[C@@H]1[C@@H](O)C2 [Anisodamine Hydrobromide]	0.645	0.397	2.62	1.12	0.513	0.688
CCOc1ccccc1-n1c(C(C)N2CCN(C(=O)COc3ccc(Cl)cc3)CC2)nc2ccccc2c1=O (configuration not stated) [Erastin]	3.85	1.31	1.34	3.12	1.68	2.13
Cc1ccc(-n2nccn2)c(C(=O)N2CCN(c3nc4cc(Cl)ccc4o3)CC[C@H]2C)c1 [Suvorexant (MK-4305)]	0.574	1.02	0.945	0.9	2.25	0.979
C[C@H]1CCC/C=C/[C@@H]2C[C@H](O)C[C@H]2[C@H](O)/C=C/C(=O)O1 [Brefeldin A]	3.77	3.61	4.53	4.79	4.54	3.85
COc1ccc(C(=O)O)cc1OC [Veratric acid]	0.978	0.85	1.2	0.896	1.05	0.931
NC(=O)CN1CC(c2ccccc2)CC1=O (configuration not stated) [Phenylpiracetam]	1.05	1.45	0.789	0.956	0.413	1.3
C=CC1CN2CCC1CC2C(O)c1ccnc2ccccc12 (configuration not stated)	1.34	0.884	1.11	0.875	0.638	1.13
CCc1c(C(=O)C(N)=O)c2c(OCC(=O)O)cccc2n1Cc1ccccc1	0.933	1.14	1.33	0.633	0.812	0.982
CCC1(c2ccc(N)cc2)CCC(=O)NC1=O (configuration not stated) [Aminoglutethimide]	1.19	0.545	0.574	1.37	0.54	1.67
C=CN1CCCC1=O.II [Povidone iodine]	0.772	0.725	0.784	1.19	1.94	1.05
CC[C@H](C)[C@H]1O[C@]2(C=C[C@@H]1C)C[C@@H]1C[C@@H](C/C=C(\C)[C@@H](O[C@H]3C[C@H](OC)[C@@H](O[C@H]4C[C@H](OC)[C@@H](O)[C@H](C)O4)[C@H](C)O3)[C@@H](C)/C=C/C=C3\CO[C@@H]4[C@H](O)C(C)=C[C@@H](C(=O)O1)[C@]34O)O2.CO[C@H]1C[C@H](O[C@H]2[C@H](C)O[C@@H](O[C@@H]3/C(C)=C/C[C@@H]4C[C@@H](C[C@]5(C=C[C@H](C)[C@@H](C(C)C)O5)O4)OC(=O)[C@@H]4C=C(C)[C@@H](O)[C@H]5OC/C(=C\C=C\[C@@H]3C)[C@]54O)C[C@@H]2OC)O[C@@H](C)[C@@H]1O [Avermectin B1]	1.43	2.77	1.59	1.1	1.38	1.76
